Out of some 320,000 compounds screened, about 3,100 (0.97%) were called active.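 The calls were made as follows: active = mean replicate inhibition of at least 70% and a set share of replicates each scoring 70 or more; inconclusive = meets just one of the two criteria; inactive = fails both criteria.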 This excerpt belongs to a sample that is enriched for actives.
Each compound was assayed against Scavenger receptor class B member 1 (Mus musculus) (UniProt Q61009) (assay: mouse SR-BI DiI-HDL uptake blockers – ldlA[mSR-BI] cells, fluorescence, single point, primary screen (AID 488896;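 also: 0% = median of neutral control wells and 100% = median of positive control wells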)). Conditions: ldlA[mSR-BI] CHO cells, 3 h, at 12.5 µM, active compounds read high.
Chain of Scavenger receptor class B member 1 (Mus musculus) (Q61009 whole entry, looked up): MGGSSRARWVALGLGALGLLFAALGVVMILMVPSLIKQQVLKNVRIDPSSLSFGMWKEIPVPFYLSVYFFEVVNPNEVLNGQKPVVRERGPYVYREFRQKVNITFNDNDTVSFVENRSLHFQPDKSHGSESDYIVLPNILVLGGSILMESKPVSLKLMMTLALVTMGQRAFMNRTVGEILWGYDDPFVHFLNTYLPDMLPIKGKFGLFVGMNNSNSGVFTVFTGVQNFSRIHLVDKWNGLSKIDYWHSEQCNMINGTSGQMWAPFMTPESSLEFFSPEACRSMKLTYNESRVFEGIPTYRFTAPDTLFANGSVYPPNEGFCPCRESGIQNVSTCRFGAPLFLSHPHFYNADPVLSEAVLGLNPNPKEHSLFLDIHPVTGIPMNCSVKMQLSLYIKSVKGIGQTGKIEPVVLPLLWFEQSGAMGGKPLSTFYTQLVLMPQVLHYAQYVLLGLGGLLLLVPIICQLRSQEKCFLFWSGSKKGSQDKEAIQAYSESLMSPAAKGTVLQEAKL
`O=C(OCCOc1ccccc1Cl)c1cc(S(=O)(=O)N2CCCCC2)ccc1N1CCOCC1` was tested, and the inhibition was -9.43% (inactive).
For `O=[N+]([O-])c1ccc(N=NNc2ccc([N+](=O)[O-])cc2)cc1`, the inhibition was -5.77% (inactive).
For `O=C(Nc1ccc(-c2csc(Nc3cccc(C(F)(F)F)c3)n2)cc1)c1cccc(C(F)(F)F)c1`, the inhibition was 109% (active).
For `O=C1c2ccccc2C(=O)N1CCCCCCN1C(=O)c2ccccc2C1=O`, the inhibition was 7.39% (inactive).
In the case of `CSCCC(NC(=O)COc1ccccc1)C(=O)OCc1ccc(Cl)cc1` (stereo unspecified), the inhibition is reported as -22.7% (inactive).
`Cc1ccc(-n2c(SCC(=O)Nc3ncc(Cl)cc3Cl)nc3ccccc32)cc1` was tested, and the inhibition was 78.1% (active).
For `COc1cc(/C=N/NC(=O)c2ccoc2C)ccc1OCCN1CCCCC1`, the inhibition was 3.01% (inactive).
With `Cc1ccc(Nc2nc(N3CCOCC3)nc(N3CCOCC3)n2)cc1Cl` the inhibition was 55% (inactive).
With `COc1ccc(NC(=O)/C(N=Nc2cccc(S(=O)(=O)Nc3ccc(SC(F)F)cc3)c2)=C(\C)O)cc1` the inhibition was -19.4% (inactive).
For `C#CCOCCOCCOCCNc1nc(N2CCN(C(=O)Cn3cc(CCO)nn3)CC2)nc(N2CCN(C(=O)[C@H](CCCCN)n3cc(CCCC)nn3)CC2)n1`, the inhibition was -18.7% (inactive).
`O=C(O)C(CCc1ccccn1)c1ccccc1` (stereo unspecified) was tested, and the inhibition was 11.9% (inactive).
For `CCOc1ccc(NC(=O)c2ccc(NC(=O)C3CCCO3)cc2)cc1` (stereo unspecified), the inhibition was 24.7% (inactive).
`NC(=O)C1(N2CCCCC2)CCN(C(=S)Nc2ccc(Cl)cc2)CC1` was tested, and the inhibition was -24.6% (inactive).
With `COc1ccc(Cn2cc(CN3CCS(=O)(=O)N(Cc4ccc(-c5cccc(Cl)c5)cc4)C(C)C3=O)nn2)cc1` (stereo unspecified) the inhibition was 34.7% (inactive).
With `CCC(C)C(=O)Nc1ccccc1N1CCN(c2ccc(F)cc2)CC1` (stereo unspecified) the inhibition was 36.3% (inactive).
In the case of `O=C(Nc1ccccc1)c1ccc2c(c1)OCCCO2`, the inhibition is reported as -9.51% (inactive).
`Cc1cc(C)cc(OCC(=O)Nc2ccc(N3CCOCC3)cc2N2CCOCC2)c1` was tested, and the inhibition was 45% (inactive).
For `CCCCCC(=O)Nc1ccc(C(=O)N/N=C/c2ccc([N+](=O)[O-])cc2)cc1`, the inhibition was 92.9% (active).
`O=C(NNC(=O)c1cc(S(=O)(=O)N2CCCCC2)ccc1Cl)c1ccccc1O` was tested, and the inhibition was 108% (active).
With `Cn1cc(C(=O)c2ccc(Cl)cc2Cl)cc1C(=O)NN` the inhibition was 25.2% (inactive).
`Cc1ccc(-n2c(SCC(=O)N/N=C/C=C/c3ccccc3[N+](=O)[O-])nc3ccccc3c2=O)cc1` was tested, and the inhibition was 74% (active).
With `O=C(NOCc1ccccc1)c1cccc([N+](=O)[O-])c1` the inhibition was -13.8% (inactive).
For `CC(C)CC(=O)N1CCN(Cc2cccc(Cl)c2)CC1`, the inhibition was -7.62% (inactive).
In the case of `CCOc1ccc(-c2nnn(CC(=O)N3CCN(c4ccc(F)cc4)CC3)n2)cc1OCC`, the inhibition is reported as 48.2% (inactive).
In the case of `O=C(Nc1cccc(S(=O)(=O)N2CCCCC2)c1)c1ccc2c(c1)OCO2`, the inhibition is reported as 8.54% (inactive).
`COC(=O)CC(CC(=O)OC)n1cccc1` was tested, and the inhibition was -7.62% (inactive).
For `COc1cc(NC(=O)c2ccc3c(c2)OCO3)ccc1NC(=O)c1cccs1`, the inhibition was 58.8% (inactive).
In the case of `COc1ccccc1NC(=O)c1cc(Cl)nc2ccccc12`, the inhibition is reported as 66.5% (inactive).
With `OCC1(CO)CC2(C1)CC(CO)(CO)C2` the inhibition was -21.2% (inactive).
`Nc1ccc2[nH]c(=S)sc2c1` was tested, and the inhibition was 5.71% (inactive).
In the case of `COc1ccccc1C(=O)Nc1ccc(NC(=O)c2ccco2)c(C)c1`, the inhibition is reported as 44.6% (inactive).
`O=C1COc2c1ccc(O)c2O` was tested, and the inhibition was -17.3% (inactive).
In the case of `Cc1ccc(S(=O)(=O)N2CCN(C(=O)COC(=O)c3c(C)cc(C)cc3C)CC2)c(C)c1`, the inhibition is reported as 20.4% (inactive).
`CCCCCCC(=O)Nc1nc(C)c(-c2csc(Nc3cccc(OC)c3)n2)s1` was tested, and the inhibition was 87.2% (active).
With `CN(C)C(CNC(=O)c1cc2ccccc2o1)c1ccccc1` (stereo unspecified) the inhibition was 6.69% (inactive).
For `CCCCN(C(=O)CSCc1ccc(C)cc1)c1c(N)n(Cc2ccccc2)c(=O)[nH]c1=O`, the inhibition was 7.84% (inactive).
With `Cc1nc2ccccc2c(C(=O)O)c1-c1ccccn1` the inhibition was -15.2% (inactive).
With `Cc1ccc(OC(=O)CCC(=O)Nc2ccc(Br)cc2)cc1` the inhibition was -15.2% (inactive).
With `Cc1ccc(C)c(N2CCN(C(=O)CCCCn3c(=O)[nH]c4ccccc4c3=O)CC2)c1` the inhibition was 16.6% (inactive).
For `COc1ccc(C(CNC(=O)c2ccc(S(=O)(=O)Nc3ccccc3C)cc2)N2CCOCC2)cc1` (stereo unspecified), the inhibition was -2.84% (inactive).
In the case of `CCC(=O)Nc1ccc(C(=O)N2CCN(C(=O)c3ccco3)CC2)cc1`, the inhibition is reported as -9.2% (inactive).
`CCOc1ccc(N/C=C/C(=O)c2cc(OC)c(OC)c(OC)c2)cc1` was tested, and the inhibition was 78.7% (active).
With `CCOc1ccc(C(=O)Nc2ccc(S(=O)(=O)NCC3CCCO3)cc2)cc1OCC` (stereo unspecified) the inhibition was 82.5% (active).
With `O=C1/C(=C\c2ccc(O)cc2)CCC1CNc1ccc(Cl)cc1` (stereo unspecified) the inhibition was 18.3% (inactive).
With `COCCNc1cc(-c2ccccc2)nc2cc(-c3cccc(F)c3)nn12` the inhibition was 71.2% (active).
For `CN(C)c1ccc(C(=S)N2CCN(C(=S)Nc3ccc(Cl)cc3)CC2)cc1`, the inhibition was 95% (active).
With `COc1cc(OC)c(C(=O)Nc2ccccc2-c2ccccc2)cc1OC` the inhibition was 20.8% (inactive).
`CC(=O)c1ccc(NC(=O)C(C)OC(=O)c2ccc(NS(=O)(=O)c3ccc4[nH]c(=O)[nH]c4c3)cc2)cc1` (stereo unspecified) was tested, and the inhibition was 18.7% (inactive).
For `Cc1ccc(SCc2c(C(=O)N/N=C/c3cccnc3)nnn2-c2nonc2N)cc1`, the inhibition was -5.04% (inactive).
`C=C(C)CNc1cc(S(=O)(=O)N2CCOCC2)ccc1Oc1ccccc1` was tested, and the inhibition was 10.5% (inactive).
For `COc1ccc(Cl)cc1C=CC=Nc1ccc(S(N)(=O)=O)cc1`, the inhibition was -39.7% (inactive).
In the case of `NC(=O)C1(N2CCCC2)CCN(Cc2ccccc2)CC1`, the inhibition is reported as -9.32% (inactive).
With `CC(C)CC(=O)N1CCN(Cc2ccccc2Br)CC1` the inhibition was 82.7% (active).
`COc1ccc(-c2ccc3c(c2)C2CC3CCN2CCC#N)cc1` (stereo unspecified) was tested, and the inhibition was 33.2% (inactive).
In the case of `CCCCC(=O)Nc1ccc(C(=O)Nc2cc(C(F)(F)F)ccc2Cl)cc1`, the inhibition is reported as 67.9% (inactive).
For `COC(=O)C1CC2=C(CC(C)(C)CC2=O)N(c2ccccc2)C1=O` (stereo unspecified), the inhibition was -15.5% (inactive).
In the case of `COc1ccc(C(=O)NC(=S)Nc2ccccc2N2CCN(S(C)(=O)=O)CC2)cc1OC`, the inhibition is reported as 74.4% (active).
In the case of `Cc1nn(-c2ccc(F)cc2)c(Cl)c1/C=C(/CCC(=O)O)c1nc2ccccc2s1`, the inhibition is reported as -16% (inactive).
In the case of `O=C(Cc1ccc(S(=O)(=O)N2CCOCC2)s1)Nc1ccc(Br)c(C(F)(F)F)c1`, the inhibition is reported as -43.4% (inactive).
In the case of `Cc1cc(C(=O)NNC(=O)c2ccccc2O)c(C)o1`, the inhibition is reported as 13.4% (inactive).
For `COC(=O)c1ccc(NCc2cc(O)ccc2O)cc1`, the inhibition was -3.37% (inactive).
